# Laboratory results taken from PubChem BioAssay (EPA / NIEHS).
# Active and inactive are the calls of the source. Rule for the calls: active = hit-call score of the fitted dose curve at least 0.9, where 1 is the maximum; inactive = score below 0.9.
# Test system: not listed separately
# Test: APR_HepG2_NuclearSize_72hr: Apredica 72-hour HepG2 Assay for Nuclear Size (AID 2282925)
# Settings: high-content imaging, actives raise or lower the signal
# Method in brief: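 HepG2 cells dosed 72 h at 0.39–200 uM (10 concentrations, duplicate) in 0.5% v/v DMSO final. Fixed, Hoechst 33342-stained nuclei imaged; nuclear diameter measured by automated image analysis. Bidirectional fit versus DMSO.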
SMILES,outcome,AC50
CC(C)CCCCCCOC(=O)CCCCC(=O)OCCCCCCC(C)C,inactive,–
NC(=O)N1C(=O)C(C(=O)c2cc(Cl)cs2)c2cc(F)c(Cl)cc21 (stereo unspecified),inactive,–
CC#C[C@]1(O)CC[C@H]2[C@@H]3CCC4=CC(=O)CCC4=C3[C@@H](c3ccc(N(C)C)cc3)C[C@@]21C,inactive,–
CCCCCCC(=O)O,inactive,–
CC[C@H](c1ccc(O)cc1)[C@@H](CC)c1ccc(O)cc1,inactive,–
CCCOc1sc(C(=O)N2CCC(c3cc(CN)ccc3F)CC2)c(C)c1Br,–,97.5 µM (active)
CC(O)CO (stereo unspecified),inactive,–
O=C(O)c1ccccc1C(c1ccc(O)cc1)c1ccc(O)cc1,inactive,–
Oc1cccc(O)c1,inactive,–
CC(C)(C)c1cc(C(C)(C)C)c(O)c(C(C)(C)C)c1,inactive,–
CCCCC(CC)COC(=O)CCCCC(=O)OCc1ccccc1 (stereo unspecified),inactive,–
CN1CCC[C@H]1c1cccnc1,inactive,–
OC1CCC(C2CCCCC2)CC1 (stereo unspecified),inactive,–
CCCCCCCCCCCCc1ccccc1S(=O)(=O)O,inactive,–
COCC(C)O (stereo unspecified),inactive,–
CC(C)(C)c1cccc(C(C)(C)C)c1O,inactive,–
Cc1cc(C)c(O)c(C)c1,inactive,–
CC(C)(C)c1ccc(O)c(C(C)(C)C)c1,inactive,–
Oc1cc2ccccc2c2ccccc12,inactive,–
N#C[C@@H]1CC(F)(F)CN1C(=O)CNC1CC2CCC(C1)N2c1ncccn1 (stereo partly specified),inactive,–
O=C(OCCOCCOC(=O)c1ccccc1)c1ccccc1,inactive,–
COc1ccc([N+](=O)[O-])cc1N,inactive,–
NC(=O)N(O)[C@@H]1C=C[C@H](Oc2cccc(Oc3ccc(F)cc3)c2)C1,inactive,–
CCC(C)(C)C1CCC(O)CC1 (stereo unspecified),inactive,–
c1ccc2c(c1)ccc1ccccc12,inactive,–
CCOC(=O)CC(O)(CC(=O)OCC)C(=O)OCC,inactive,–
Nc1cccc2c(N)cccc12,inactive,–
C[C@@H]1C[C@H]2[C@@H]3CCC4=CC(=O)C=C[C@]4(C)[C@@]3(F)[C@@H](O)C[C@]2(C)[C@@]1(O)C(=O)COP(=O)(O)O,–,1.84 µM (active)
CCCCCCCCOC(=O)CCCCCCCCC(=O)OCCCCCCCC,inactive,–
CC(C)(C)CC(C)(C)c1ccc(O)c(-n2nc3ccccc3n2)c1,–,80.4 µM (active)

# Target: CCAAT/enhancer-binding protein beta (Homo sapiens) (UniProt P17676)
# Sequence (P17676 whole entry, looked up): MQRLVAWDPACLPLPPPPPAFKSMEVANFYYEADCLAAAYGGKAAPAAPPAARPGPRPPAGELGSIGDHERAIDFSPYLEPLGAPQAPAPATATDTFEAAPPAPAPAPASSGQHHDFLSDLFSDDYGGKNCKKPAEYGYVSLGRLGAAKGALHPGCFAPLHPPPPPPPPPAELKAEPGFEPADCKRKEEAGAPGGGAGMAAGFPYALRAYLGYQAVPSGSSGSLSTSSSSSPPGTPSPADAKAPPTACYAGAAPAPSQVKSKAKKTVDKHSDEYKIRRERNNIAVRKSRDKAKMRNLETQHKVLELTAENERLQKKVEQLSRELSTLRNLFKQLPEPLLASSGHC
# Test: ATG_C_EBP_CIS: Attagene CIS-FACTORIAL HepG2 Assay for human CCAAT/Enhancer Binding Protein (C/EBP) beta (AID 2282927)
# Settings: HepG2 Attagene cis-factorial transcription factor reporter; actives raise or lower the signal
# Method in brief: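 Transiently transfected HepG2 (MRTU library, endogenous TF-driven promoters); 24 h dosing; total RNA → oligo(dT) RT → PCR → 6-FAM primer extension → HpaI digest → CE; fit bidirectionally vs DMSO.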
row,SMILES,outcome
1,CC(C)CCCCCCOC(=O)CCCCC(=O)OCCCCCCC(C)C,inactive
2,NC(=O)N1C(=O)C(C(=O)c2cc(Cl)cs2)c2cc(F)c(Cl)cc21 (stereo unspecified),inactive
3,CC#C[C@]1(O)CC[C@H]2[C@@H]3CCC4=CC(=O)CCC4=C3[C@@H](c3ccc(N(C)C)cc3)C[C@@]21C,inactive
4,CCCCCCC(=O)O,inactive
5,O=C1OC2(c3ccccc31)c1cc(Br)c(O)c(Br)c1Oc1c2cc(Br)c(O)c1Br,inactive
6,CC[C@H](c1ccc(O)cc1)[C@@H](CC)c1ccc(O)cc1,inactive
7,CCCOc1sc(C(=O)N2CCC(c3cc(CN)ccc3F)CC2)c(C)c1Br,inactive
8,CC(O)CO (stereo unspecified),inactive
9,O=C(O)c1ccccc1C(c1ccc(O)cc1)c1ccc(O)cc1,inactive
10,NCC(F)(F)C(F)(F)C(F)(F)C(F)(F)C(F)(F)C(F)(F)C(F)(F)F,inactive
11,Oc1cccc(O)c1,inactive
12,CC(C)(C)c1cc(C(C)(C)C)c(O)c(C(C)(C)C)c1,inactive
13,CCCCC(CC)COC(=O)CCCCC(=O)OCc1ccccc1 (stereo unspecified),inactive
14,CN1CCC[C@H]1c1cccnc1,inactive
15,OC1CCC(C2CCCCC2)CC1 (stereo unspecified),inactive
16,CCCCCCCCCCCCc1ccccc1S(=O)(=O)O,inactive
17,COCC(C)O (stereo unspecified),inactive
18,CC(C)(C)c1cccc(C(C)(C)C)c1O,inactive

row,SMILES,outcome
1,Cc1cc(C)c(O)c(C)c1,inactive
2,CC(C)(C)c1ccc(O)c(C(C)(C)C)c1,inactive
3,Oc1cc2ccccc2c2ccccc12,inactive
4,N#C[C@@H]1CC(F)(F)CN1C(=O)CNC1CC2CCC(C1)N2c1ncccn1 (stereo partly specified),inactive
5,O=C(OCCOCCOC(=O)c1ccccc1)c1ccccc1,inactive
6,CC(O)C(=O)O (stereo unspecified),inactive
7,COc1ccc([N+](=O)[O-])cc1N,inactive
8,Cc1ccc(S(=O)(=O)O)c(C)c1,inactive
9,NC(=O)N(O)[C@@H]1C=C[C@H](Oc2cccc(Oc3ccc(F)cc3)c2)C1,inactive
10,CCC(C)(C)C1CCC(O)CC1 (stereo unspecified),inactive
11,FC(F)(I)C(F)(F)C(F)(F)C(F)(F)C(F)(F)C(F)(F)I,inactive
12,c1ccc2c(c1)ccc1ccccc12,inactive
13,CCOC(=O)CC(O)(CC(=O)OCC)C(=O)OCC,inactive
14,CCCCCCCCCCCCCC[N+](C)(C)C,inactive
15,Nc1cccc2c(N)cccc12,inactive
16,C[C@@H]1C[C@H]2[C@@H]3CCC4=CC(=O)C=C[C@]4(C)[C@@]3(F)[C@@H](O)C[C@]2(C)[C@@]1(O)C(=O)COP(=O)(O)O,inactive
17,CCCCCCCCOC(=O)CCCCCCCCC(=O)OCCCCCCCC,inactive
18,CC(C)(C)CC(C)(C)c1ccc(O)c(-n2nc3ccccc3n2)c1,inactive
